Source: PubChem BioAssay (NCATS)
Results filed as inconclusive are left out. Values without a mark were called inactive. Activity calls are given as the source filed them. The call rests on the fitted dose curve; in most records, active means well fitted inhibition curve with a large enough effect; inconclusive means small, poorly fitted or top-dose-only effect; inactive means flat fitted curve, though single readings scatter.

Test: qHTS for Inhibitors of Plasmodium falciparum (7G8) proliferation (AID 504316); further: nearly all actives have a fitted effect of over 65% in size;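 on activity change, negative = inhibition: 0% = DMSO vehicle and -100% = 0.29 µM artemisinin full kill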
Conditions: P. falciparum 7G8 in erythrocytes, SYBR Green DNA, 72 h; series mostly up to 6.7 µM; activity change, negative = inhibition: at the top concentration
Description: Plasmodium falciparum is a virulent malarial parasite that kills 1-2 million people worldwide each year. Malaria not only inflicts tremendous suffering and morbidity on the human population, but has dramatically influenced the course of civilization with profound sociological and economic implications (Shah, S. 2010). Transmitted by mosquitoes, the sporozoite form of the parasite enters the blood stream to infect hepatocytes, where they become merozoites that infect red blood cells (erythrocytes). Within erythrocytes, merozoites begin a […] cycle of growth and division, after which the parasite is released to infect new red blood cells. Gametocytes, which form within erythrocytes as well, circulate in the bloodstream and are ingested by the mosquito, thereby completing the life cycle (see CDC website). To profile malarial lines for differential chemical responses and to identify inhibitors of malarial growth, an assay that measures P. falciparum growth and replication within erythrocytes was employed. This assay uses a DNA binding fluorescent dye (SYBR Green) to detect parasite DNA following cell lysis. Because mature erythrocytes lack DNA, only Plasmodium-derived DNA is detected. The P. falciparum line cp250, derived from a malarial isolate from Cambodia, (Mu, J., et al. 2010) was added to the panel of lines, Dd2, HB3, 7G8 and GB4 in this study. Laboratory of Assay Development and Screening Technology [ADST] and NIH Chemical Genomics Center [NCGC] Boston University, Chemistry Department, Center for Chemical Methodology and Library Development [CMLD-BU] NIH National Institute of Allergy and Infectious Diseases [NIAID]
ADST Assay Protocol Summary: The 1536-well SYBR Green viability assay was based on the method of Bennett et al (2004) and described previously in 1536-well format (Yuan J., et al. 2009). For screening 3 ul culture medium was dispensed into 1536 well black clear bottom plates (Aurora Biotechnologies) using a Multidrop Combi (Thermo Fisher Scientific Inc.), 23 nL compounds in DMSO were added by a pin transfer (Cleveland, P.H. and Koutz, P.J, 2005) using a pin tool-based delivery system (Kalypsys), and 5 ul of erythrocytes infected with P. falciparum one of five lines (cp250, Dd2, HB3, 7G8 or GB4, 0.3% parasitemia, 2.5% hematocrit final concentration) were added. The plates were incubated at 37C in a humidified incubator in 5% CO2 for 72 h, and 2 ul lysis buffer (20 mM Tris HCl, 10 mM EDTA, 0.16% saponin, 1.6% triton X, 10X SYBR Green I (supplied as 10,000X final concentration by Invitrogen) was added to each well. The plates were mixed for 25 sec with gentle shaking and incubated overnight at room temperature in the dark. The following morning, fluorescence intensity at 485(14) nm excitation and 535(25) nm emission wavelengths was measured on an EnVision (Perkin Elmer) plate reader. Plate reads were normalized relative to the control inhibitor (0.29 uM artemisinin) and vehicle (DMSO) wells present on each plate and then corrected by an algorithm using vehicle-only control plates at the beginning and end of the compound plate stack. References Shah, S. (2010). The Fever: how malaria has ruled humankind for 500,000 years. New York, Sarah Crichton Books. CDC web site, http://www.cdc.gov/malaria/about/biology/index.html Mu, J., Myers, R.A., Jiang, H., Liu, S., Ricklefs, S., Waisberg, M., Chotivanich, K., Wilairatana, P., Krudsood, S., White, N.J., et Plasmodium falciparum genome-wide scans for positive selection, recombination hot spots and resistance to antimalarial drugs Nature Genetics 2010, 42, pp 268-271 Bennett TN, Paguio, M., Gligorijevic, B., Seudieu, C., Kosar, A. D., Davidson, E., and Roepe, P. D. Novel, rapid, and inexpensive cell-based quantification of antimalarial drug efficacy Antimicrobial Agents Chemother. 2004, 48(5): pp 1807-10 Yuan J, Johnson RL, Huang RL, Wichterman J, Jiang HY, Hayton K, Fidock DA, Wellems TE, Inglese J, Austin CP, Su XZ. […]
Potency means the concentration at half of the fitted maximal effect.

Structure (SMILES) | activity change, negative = inhibition | Potency
COC(=O)CCCC1=CC2=CC(=O)C(C)(OC(=O)c3cccs3)C(=O)C2=CN1Cc1ccc2c(c1)OCO2 (stereo not given) | -7.01% | –
CC1(OC(=O)CCc2ccccc2)C(=O)C=C2C=C(c3ccc(C#N)cc3)N(CCc3ccccn3)C=C2C1=O (stereo not given) | 5.76% | –
CCOC(=O)CN1C(=O)N[C@@H](c2cccc(F)c2)C(C(=O)OC)=C1C | 1.8% | –
CC1(OC(=O)CCc2ccccc2)C(=O)C=C2C=C(c3ccc(C#N)cc3)N(C3CC3)C=C2C1=O (stereo not given) | -16% | –
CCCCC1=CC2=C(c3ccco3)C(=O)C(C)(OC(=O)c3ccc(OC)cc3)C(=O)C2=CN1c1ccccc1 (stereo not given) | – | inactive
CCN(CC)CCCN1C=C2C(=O)C(C)(OC(=O)C3CCCC3)C(=O)C(c3ccccc3)=C2C=C1CCCC(=O)OC (stereo not given) | -1.17% | –
COC(=O)[C@@H]1[C@H](CCc2ccccc2)NC(=O)N(Cc2ccccc2)[C@H]1C | 1.01% | –
COC(=O)C1=C(C)N(Cc2ccccc2)C(=O)N[C@H]1c1cccc(F)c1 | -10.4% | –
CCCCc1nc2c(c3c1C[C@H](C)OC3)CN(C(=O)N[C@H](C(=O)OC)C(C)C)CC2 | – | 1350 nM (active)
COC(=O)[C@@H]1[C@@H](C)N(Cc2ccccc2)C(=O)N[C@H]1c1ccccc1 | -11.2% | –
COC(=O)C1=C(C(=O)OC)[C@@H]2N(C)c3ccccc3[C@@]23C[C@@H](C(=O)OC)N(C(=O)CC(C)C)C3=N1 | 0.0838% | –
COCCN1C(=O)N[C@@H](c2ccco2)C(C(=O)OC)=C1C | -7.63% | –
COC/C=C/C1=CC2=CC(=O)C(C)(OC(=O)c3cnc4ccccc4n3)C(=O)C2=CN1C1CC1 (stereo not given) | -13.2% | –
CCN1C(=O)N[C@@H](c2ccco2)C(C(C)=O)=C1C | 3.74% | –
COC/C=C/C1=CC2=CC(=O)C(C)(OC(=O)c3cnc4ccccc4n3)C(=O)C2=CN1Cc1ccc(OC)cc1 (stereo not given) | 4.39% | –
COC(=O)C1=C(C(=O)OC)[C@@H]2N(C)c3ccc(OC)cc3[C@@]23C[C@@H](C(=O)OC)N=C3N1 | 0.585% | –
CCCCC1=CC2=C(c3ccco3)C(=O)C(C)(OC(=O)c3ccc(OC)cc3)C(=O)C2=CN1C1CC1 (stereo not given) | 0.932% | –
COC/C=C/C1=CC2=CC(=O)C(C)(OC(=O)c3cnc4ccccc4n3)C(=O)C2=CN1CCCOC(C)C (stereo not given) | -0.859% | –
CCN1C(=O)N[C@@H](CCc2ccccc2)C(C(C)=O)=C1C | -1.52% | –
CC#CCN1C(=O)N[C@@H](c2ccccc2)C(C(=O)OC)=C1C | 3.11% | –

Structure (SMILES) | activity change, negative = inhibition | Potency
CCN1C(=O)N[C@@H](c2ccco2)C(C(=O)OC)=C1C | 2.68% | –
COCCN1C(=O)N(C)[C@@H](c2ccccc2)C(C(C)=O)=C1C | -13.1% | –
COC(=O)C1=C(C(=O)OC)[C@@H]2N(Cc3ccccc3)c3ccccc3[C@@]23C[C@@H](C(=O)OC)N(C(C)=O)C3=N1 | -0.773% | –
CC#CCN1c2ccccc2[C@]23C[C@@H](C(=O)OC)N=C2NC(C(=O)OC)=C(C(=O)OC)[C@H]13 | 0.0053% | –
COC(=O)C1=C(C)N(Cc2ccccc2)C(=O)N[C@H]1c1ccc(Br)cc1 | -13% | –
CC#CCN1c2ccccc2[C@]23C[C@@H](C(=O)OC)N(S(=O)(=O)c4cccs4)C2=NC(C(=O)OC)=C(C(=O)OC)[C@H]13 | 0.919% | –
CCOC(=O)CN1C(=O)N[C@@H](c2ccco2)C(C(C)=O)=C1C | 2.31% | –
CC(C)OCCCN1C=C2C(=O)C(C)(OC(=O)CCc3ccccc3)C(=O)C=C2C=C1c1ccc(C#N)cc1 (stereo not given) | 0.465% | –
COCCN1C(=O)N[C@@H](c2cccc(F)c2)C(C(C)=O)=C1C | 2.85% | –
CC[C@H](C)[C@@H](NC(=O)O[C@@H]1C(=O)c2cc(Br)ccc2O[C@H]1c1cccc(OC)c1)C(=O)OC | -11.2% | –
CCN1C(=O)N[C@@H](c2cccc(C(F)(F)F)c2)C(C(C)=O)=C1C | -2.14% | –
COC/C=C/C1=CC2=CC(=O)C(C)(OC(=O)c3cnc4ccccc4n3)C(=O)C2=CN1C1CCCCC1 (stereo not given) | 2.88% | –
COC(=O)CCC(=O)OC1(C)C(=O)C2=CN(C3CC3)C(c3ccc(OC)cc3)=CC2=C(Br)C1=O (stereo not given) | -19.3% | –
COC(=O)CCCC1=CC2=C(c3ccccc3)C(=O)C(C)(OC(=O)C3CCCC3)C(=O)C2=CN1C1CC1 (stereo not given) | -1.33% | –
C=CCOC(=O)N[C@H](C(C(=O)OC)=C(C)NCc1ccccc1)c1cccc(F)c1 | 5.9% | –
COC(=O)C1=C(C(=O)OC)[C@@H]2N(C)c3ccccc3[C@@]23C[C@@H](C(=O)OC)N=C3N1 | -3.42% | –
CCN1C(=O)NC(c2ccc(Br)cc2)C(C(=O)OC)=C1C (stereo not given) | -3.36% | –
CCCCc1nc2c(c3c1C[C@H](C)OC3)CN(C(=O)COC)CC2 | -4.1% | –
COC(=O)C1=C(C)N(CC2CC2)C(=O)N[C@H]1c1ccccc1 | 2.83% | –
COC(=O)C1=C(C(=O)OC)[C@@H]2Nc3ccccc3[C@@]23C[C@@H](C(=O)OC)N(S(=O)(=O)c2ccc4c(c2)OCCN4C)C3=N1 | – | 1510 nM (active)
